Data as given in paper PMC10726135, “HNF4α isoforms regulate the circadian balance between carbohydrate and lipid metabolism in the liver”.
Over roughly 18,000 sequences, “log2 normalized intensity” has its median near 0.39; the highest 2% begin near 6.6. Only a selection was taken, and the highest values are over-represented in it overall.

Biological target: T1, HNF4alpha2 (COS-7 nuclear extract) (Homo sapiens, UniProt P41235 1-474)
T1 sequence: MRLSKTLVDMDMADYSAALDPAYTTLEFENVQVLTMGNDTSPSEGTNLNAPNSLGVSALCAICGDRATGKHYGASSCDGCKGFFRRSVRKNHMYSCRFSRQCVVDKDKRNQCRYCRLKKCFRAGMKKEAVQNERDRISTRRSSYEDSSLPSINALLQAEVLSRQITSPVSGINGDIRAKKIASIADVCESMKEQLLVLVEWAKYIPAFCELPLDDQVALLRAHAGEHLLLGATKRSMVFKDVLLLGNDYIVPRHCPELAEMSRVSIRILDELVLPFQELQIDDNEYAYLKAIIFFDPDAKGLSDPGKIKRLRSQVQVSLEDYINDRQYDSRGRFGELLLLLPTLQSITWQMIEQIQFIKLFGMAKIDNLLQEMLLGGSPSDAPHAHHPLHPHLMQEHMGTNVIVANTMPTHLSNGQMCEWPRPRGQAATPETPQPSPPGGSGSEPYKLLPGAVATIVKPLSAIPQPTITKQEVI
Experiment: protein-binding microarray; COS-7 nuclear extract on double-stranded Agilent 4x180k PBM; binding buffer, salt, pH and temperature not given in the material; high values mean tight binding
Conditions: chain copies: 2; label: 3' end of strand 1 on the slide; dsDNA, one strand shown
Procedure, shortened: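 The binding signal is Agilent software's gProcessedSignal after background correction and normalization. Arrays were a custom Agilent SurePrint G3 4x180k design of double-stranded ~60-nt oligonucleotides with ~44,000 test sequences in quadruplicate, probed with nuclear extracts of COS-7 cells transiently expressing a human HNF4α isoform. Scans were made at 2-µm resolution on an Agilent G2565CA scanner.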

In order of falling binding signal:
1. CAAACGAGACTTTGGACTTTGGACTTGGGAGCCTAGGGAGATTAGAGTATCGGTCGA  10.5 log2 normalized intensity
2. AATTCCAGTTTGGACTTTGATCCTGATGACGCCTAGGGAGATTAGAGTATCGGTCGA  9.15 log2 normalized intensity
3. GGATAATGATAAAGAGATTGGACTTTGGCCGCCTAGGGAGATTAGAGTATCGGTCGA  8.99 log2 normalized intensity
4. TACTGGGGATGGACTTTGGCCCTCAGCCCAGCCTAGGGAGATTAGAGTATCGGTCGA  8.56 log2 normalized intensity
5. AAAGAGATTGGACTTTGGCCTGTGAATCCAGCCTAGGGAGATTAGAGTATCGGTCGA  8.37 log2 normalized intensity
6. CAGCCTTTGGACTTTGAACTGCAACATCAGGCCTAGGGAGATTAGAGTATCGGTCGA  8.26 log2 normalized intensity
7. AGGCCAAACAAAAATATGGACTTTGGAATTGCCTAGGGAGATTAGAGTATCGGTCGA  7.99 log2 normalized intensity
8. AGTGCTGCATGCAAAAAGGCTGACCTTTGAGCCTAGGGAGATTAGAGTATCGGTCGA  7.82 log2 normalized intensity
9. TGCATGCAAAAAGGCTGACCTTTGACTCTCGCCTAGGGAGATTAGAGTATCGGTCGA  7.57 log2 normalized intensity
10. CAGTTTGGACTTTGATCCTGATGACTGCAGGCCTAGGGAGATTAGAGTATCGGTCGA  7.49 log2 normalized intensity
11. AAGAGCTGAGGAAGTGCTGACCTTTGGTCTGCCTAGGGAGATTAGAGTATCGGTCGA  7.29 log2 normalized intensity
12. TCTGCAGCAGATGGCCAGCCTTTGGACTTTGCCTAGGGAGATTAGAGTATCGGTCGA  7.15 log2 normalized intensity
13. AGATCATCCTGCAGTTCCTGATCTTTGACCGCCTAGGGAGATTAGAGTATCGGTCGA  7.04 log2 normalized intensity
14. ATGCAAAGCCCTGGCTGACCTTTAGCCTGGGCCTAGGGAGATTAGAGTATCGGTCGA  6.54 log2 normalized intensity
15. CTGAGGAAGTGCTGACCTTTGGTCTAAACCGCCTAGGGAGATTAGAGTATCGGTCGA  6.27 log2 normalized intensity
16. GGGATGGACTTTGGCCCTCAGCCCAATGTGGCCTAGGGAGATTAGAGTATCGGTCGA  6.2 log2 normalized intensity
17. GATTGGACTTTGGCCTGTGAATCCACATTCGCCTAGGGAGATTAGAGTATCGGTCGA  5.98 log2 normalized intensity
18. TCTTTAGGCCAAACAAAAATATGGACTTTGGCCTAGGGAGATTAGAGTATCGGTCGA  5.84 log2 normalized intensity
19. TAGATAAGAGCTGAGGAAGTGCTGACCTTTGCCTAGGGAGATTAGAGTATCGGTCGA  5.77 log2 normalized intensity
20. ATCCTGCAGTTCCTGATCTTTGACCTGGAGGCCTAGGGAGATTAGAGTATCGGTCGA  5.61 log2 normalized intensity
21. GGACTTTGGCCCTCAGCCCAATGTGGTAGGGCCTAGGGAGATTAGAGTATCGGTCGA  5.47 log2 normalized intensity
22. TGGACTTTGATCCTGATGACTGCAGAGCTTGCCTAGGGAGATTAGAGTATCGGTCGA  5.26 log2 normalized intensity
23. AAAATATGGACTTTGGAATTAAGAAAAGCTGCCTAGGGAGATTAGAGTATCGGTCGA  5.25 log2 normalized intensity
24. GCAGTTCCTGATCTTTGACCTGGAGCATGAGCCTAGGGAGATTAGAGTATCGGTCGA  4.61 log2 normalized intensity
25. ACCTGGAACTGAAAGAGACCTTTGACATCAGCCTAGGGAGATTAGAGTATCGGTCGA  4.5 log2 normalized intensity
26. CCCAGGTCACCCACAACCTACCCTTTGCCCGCCTAGGGAGATTAGAGTATCGGTCGA  3.99 log2 normalized intensity
27. TAATCCCTGAGCCTGGACCTTGGAATGTCAGCCTAGGGAGATTAGAGTATCGGTCGA  3.33 log2 normalized intensity
28. GAAGGAGAGAGAGGGAGAGTGGCCTTTGGAGCCTAGGGAGATTAGAGTATCGGTCGA  2.89 log2 normalized intensity
29. CACAAATTGGAGAGCATCTTGGACTTGGGAGCCTAGGGAGATTAGAGTATCGGTCGA  2.73 log2 normalized intensity
30. TCTGTGTGTATGTGTGTGTACACATTGATAGCCTAGGGAGATTAGAGTATCGGTCGA  2.42 log2 normalized intensity
31. CAGGGTCAATGTCCCCTTAGGAATAGTATCGCCTAGGGAGATTAGAGTATCGGTCGA  2.14 log2 normalized intensity
32. ATTTGGACTTTTACTCTTAGAGATAATGGGGCCTAGGGAGATTAGAGTATCGGTCGA  2.13 log2 normalized intensity
33. GAACAGCAAGACTTTGGCCCTGCAGACTTTGCCTAGGGAGATTAGAGTATCGGTCGA  2.09 log2 normalized intensity
34. AGTCCCTGTCCCTTCTTGGCAAGTTAATGTGCCTAGGGAGATTAGAGTATCGGTCGA  1.94 log2 normalized intensity
35. GGCTAGGGCAAAGATCAAACATACAGTAAAGCCTAGGGAGATTAGAGTATCGGTCGA  1.77 log2 normalized intensity
36. AATTCACGTCATTTTGTCACCTACATGTGAGCCTAGGGAGATTAGAGTATCGGTCGA  1.67 log2 normalized intensity
37. CTTTTTGACCTTGCAGTGGCAAGGCAAAAGGCCTAGGGAGATTAGAGTATCGGTCGA  1.56 log2 normalized intensity
38. CTTCTGTTCAGGAGTTGTCTGTCCAGTTCAGCCTAGGGAGATTAGAGTATCGGTCGA  1.56 log2 normalized intensity
39. CTGGACTTTGGCTGCAAAATTTGAACAAAAGCCTAGGGAGATTAGAGTATCGGTCGA  1.55 log2 normalized intensity
40. CTATCACTGTCTAGCTGTGTAACCCTGGACGCCTAGGGAGATTAGAGTATCGGTCGA  1.48 log2 normalized intensity
41. TCATCTTCAAAGCCAGCAATGGCAGGTCCAGCCTAGGGAGATTAGAGTATCGGTCGA  1.41 log2 normalized intensity
42. GTCAGAGTGCTGCATGCAAAAAGGCTGACCGCCTAGGGAGATTAGAGTATCGGTCGA  1.41 log2 normalized intensity
43. TCTGCAGACATGGACTCTGGGATCTCAGGGGCCTAGGGAGATTAGAGTATCGGTCGA  1.24 log2 normalized intensity
44. ACAGCTAGTCTAGACTTTGCTTTCTTGGAGGCCTAGGGAGATTAGAGTATCGGTCGA  1.24 log2 normalized intensity
45. GGAGAGAGTTTGGCCCCAGTTCCCATGGACGCCTAGGGAGATTAGAGTATCGGTCGA  1.18 log2 normalized intensity
46. CTCCTCTCCAGCCCATCCTAAGCCCCAGGGGCCTAGGGAGATTAGAGTATCGGTCGA  1.15 log2 normalized intensity
47. ATGATTGACAGGTTATTTCAATTACAAAGCGCCTAGGGAGATTAGAGTATCGGTCGA  1.06 log2 normalized intensity
48. CCCCCTTTTGCTTTCCGTTAGGCTACAGTGGCCTAGGGAGATTAGAGTATCGGTCGA  1.03 log2 normalized intensity
49. TGCCCTGGACATATTTGTCTTCCTATCTCCGCCTAGGGAGATTAGAGTATCGGTCGA  0.887 log2 normalized intensity
50. CCCGGCAGATCAGGGTCAGGCTGTGGTACGGCCTAGGGAGATTAGAGTATCGGTCGA  0.662 log2 normalized intensity
51. TGTCCAGCACACCTTTTTTTCATGCAAATTGCCTAGGGAGATTAGAGTATCGGTCGA  0.631 log2 normalized intensity
52. GGTCAACACAATCTGATAGTTGATTGATTGGCCTAGGGAGATTAGAGTATCGGTCGA  0.627 log2 normalized intensity
53. TTCCAGAGCCTTCAAAGGAAAGCAGGTGTTGCCTAGGGAGATTAGAGTATCGGTCGA  0.55 log2 normalized intensity
54. TGGTGGGGAATGCTAGGACTCATTCTCCCCGCCTAGGGAGATTAGAGTATCGGTCGA  0.442 log2 normalized intensity
55. CATTAAGCTTAGCGTTATCAAACCAAATATGCCTAGGGAGATTAGAGTATCGGTCGA  -0.0208 log2 normalized intensity
56. GGTGAGGGTGAGGGTGAGGGTTAGGGGTTAGCCTAGGGAGATTAGAGTATCGGTCGA  -0.0851 log2 normalized intensity
57. TAGCAATAATCTTTGAAATCTGCAAATAGAGCCTAGGGAGATTAGAGTATCGGTCGA  -0.0917 log2 normalized intensity
58. TTGAAAGGGACTTAGAATCGAATTGTGAAAGCCTAGGGAGATTAGAGTATCGGTCGA  -0.196 log2 normalized intensity
59. AAGAGATAAAAGAGAAGATAATGGATTGGGGCCTAGGGAGATTAGAGTATCGGTCGA  -0.492 log2 normalized intensity
60. CTGAGCCTCAGAACCATTTGTGAGGATGGGGCCTAGGGAGATTAGAGTATCGGTCGA  -0.528 log2 normalized intensity
61. TTTGATCCTGATGACTGCAGAGCTTGCTCTGCCTAGGGAGATTAGAGTATCGGTCGA  -0.687 log2 normalized intensity
62. AGGCTGTCAGAGTGCTGCATGCAAAAAGGCGCCTAGGGAGATTAGAGTATCGGTCGA  -0.743 log2 normalized intensity
63. GATGGAGATCATCCTGCAGTTCCTGATCTTGCCTAGGGAGATTAGAGTATCGGTCGA  -0.826 log2 normalized intensity
64. TGAATTCTGCAGCAGATGGCCAGCCTTTGGGCCTAGGGAGATTAGAGTATCGGTCGA  -0.936 log2 normalized intensity
65. AGAGCTCAGAAGCCACCAGTGCAAATATAAGCCTAGGGAGATTAGAGTATCGGTCGA  -0.972 log2 normalized intensity
